# Source: PubChem BioAssay (Sanford-Burnham Center for Chemical Genomics)
# An excerpt weighted towards active compounds, which were near 4% of everything screened.
# NALP1 inh – NALP1 inhibition | S. cerevisiae NALP1/ASC/caspase-1 growth, X-gal OD620, 72 h | inhibition, % at 10 µM | hit rate 0.61% among 280,000 | AID 2071; in the data active means inhibition mostly above about 24%, no sharp cut-off; inactive means mostly below about 32%
# NLRP3 yeast inh – inhibitors of NALP3 inflammasome in yeast. Yeast reconstituted NLRP3/ASC/caspase-1, beta-gal luminescence, 24 h. inhibition, % at 10 µM. hit rate 0.39% among 330,000;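 active means inhibition of 50% or more; inactive means inhibition below 50%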;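 further: plate controls were induced DMSO wells for no effect and uninduced yeast grown without galactose for full effect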
# tim10-1 inh – tim10-1 yeast growth inhibition | S. cerevisiae tim10-1 ts strain growth, BacTiter-Glo, 24 h | AID 463190 | hit rate 2.2% among 330,000 | inhibition, % at 20 µM;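 active means inhibition of at least 40%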;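 further: mutant grown at 25 °C; 0% = DMSO wells with yeast and 100% = wells holding no yeast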
# TIM10 inh – growth inhibitors of TIM10 yeast strain. S. cerevisiae TIM10 strain growth, BacTiter-Glo luminescence, 24 h. inhibition, % at 10 µM. hit rate 1.4% among 330,000. AID 463195;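 active means inhibition of 40% or more at the single tested concentration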;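 further: wild-type TIM10 isogenic control strain grown at permissive 25 °C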
# tim23-1 inh – tim23-1 yeast growth inhibition. S. cerevisiae tim23-1 growth, BacTiter-Glo luminescence, 24 h. inhibition, % at 20 µM. hit rate 1.3% among 330,000. AID 463212;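 active means growth inhibition of the mutant yeast at or above 50%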;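 further: temperature-sensitive mutant grown at 25 °C; plate controls were DMSO-treated mutant yeast for no effect and medium wells lacking yeast for full effect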
# tim10-1 confirm – confirmation of tim10-1 mutant yeast growth inhibitors. hit rate 56% among 7,400. S. cerevisiae tim10-1 ts strain growth, BacTiter-Glo, 24 h. inhibition, % at 20 µM. shares compounds with tim10-1 inh;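 active means inhibition of yeast growth at or above a set limit in either of two repeat tests at 20 µM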;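 further: tim10-1 mutant grown at permissive 25 °C to find synthetic lethal compounds; 0% = DMSO yeast wells and 100% = medium wells without yeast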
# The depositor's hits bear a star; / = no result given.
SMILES,NALP1 inh,NLRP3 yeast inh,tim10-1 inh,TIM10 inh,tim23-1 inh,tim10-1 confirm
Cc1c(C(=O)N2CCc3ccccc3C2)oc2ccc(S(=O)(=O)N3CCCCCC3)cc12,40,7,43*,21,36,22
O=C(C1CCCN(c2ncnc3c2nc2n3CCCCC2)C1)N1CCN(c2cccc(Cl)c2)CC1 (stereo not given),23,28,41*,8,24,4
O=C(NNC(=S)Nc1ccc(F)cc1)c1ccccc1OC(F)F,-8,17,23,7,8,/
CCOc1ccc(NC(=O)CN(C)C(=O)c2ccc(C)o2)cc1OCC,23,6,18,-13,7,/
COc1cc(C)ccc1OCc1cc(C(=O)N2CCC(c3ccc(F)cc3)C2)no1 (stereo not given),9,30,41*,19,33,27*
COc1cc(OC)cc(C(=O)NN2CCOCC2)c1,-4,-5,-13,-1,-6,/
O=S(=O)(NCC1CCCN(Cc2ccccc2O)C1)c1cccc2cccnc12 (stereo not given),15,1,15,10,-4,/
COc1ccc([N+](=O)[O-])cc1NCc1ccccc1C,-2,2,18,13,34,/
COc1ccc2cc(/C=C3\SC(=S)NC3=O)c(N3CCOCC3)nc2c1,17,25,42*,36,45,39*
Cc1ccc(-c2n[nH]c(=S)n2/N=C/c2c(C)nn(-c3ccccc3)c2C)cc1,21,18,39,24,12,/
COc1ccc(C(=O)CCC(=O)N2CCN(c3ccc(C)cc3)C(C)C2)cc1 (stereo not given),2,16,27,7,26,/
CN(Cc1ccco1)C(=O)c1ccc(CNS(=O)(=O)c2ccc3c(c2)C(C)(C)C(=O)N3C)cc1,5,7,7,13,11,/
CCOC(=O)c1cnn(-c2ccc(F)cc2)c1N,10,8,-12,-3,9,/
N/C(Cc1ccc([N+](=O)[O-])cc1)=N\OC(=O)Cc1ccccc1,22,31,51*,14,15,41*
Cc1ccc(-c2cc(-c3ccccc3Cl)c(C#N)c(N)n2)o1,1,7,41*,34,48,25
S=C(NCC1CCCO1)NC1CCCCC1 (stereo not given),-8,10,-2,4,-11,/
N#C/C(=C\c1ccc(-c2ccc(Br)cc2)o1)C(=O)NCCc1c[nH]c2ccccc12,22,19,41*,37,14,21
CCC(C(=O)NC1CCCC1)N(Cc1ccco1)C(=O)CNS(=O)(=O)c1ccccc1 (stereo not given),22,-1,21,3,9,/
O=C(Nc1nnc(C2=COCCO2)o1)c1ccc(Br)cc1,-1,-2,42*,30,34,39*
CC(C)(C)c1ccc2c(c1)OC(C(=O)N/N=C\c1ccc[nH]1)CO2 (stereo not given),-25,10,42*,-41,34,-103
Cc1ccc(CSCCNC(=O)CSCc2ccc([N+](=O)[O-])cc2)cc1,48*,31,42*,14,33,29
CCN(CC)C(=O)c1sc(NC(=O)c2cccs2)c(C#N)c1C,-5,-7,44*,16,33,25
CN(NS(=O)(=O)c1ccc(F)cc1)c1ncc(C(F)(F)F)cc1Cl,4,21,16,12,10,/
CSc1ccc(S(=O)(=O)NCc2ccccc2Cl)cc1,6,0,52*,33,46,49*
N/C(=N\OC(=O)CSc1ccccc1)c1cccc([N+](=O)[O-])c1,14,5,42*,24,31,40*
SMILES,NALP1 inh,NLRP3 yeast inh,tim10-1 inh,TIM10 inh,tim23-1 inh,tim10-1 confirm
CC(C)Cn1c(N)c(C(=O)COC(=O)/C=C/c2ccccc2)c(=O)n(C)c1=O,/,6,42*,17,22,22
N#Cc1ccccc1Cn1c(=O)n(C2CCCC2)c(=O)c2ccccc21,-6,0,46*,24,41,38*
CCOC(=O)C1(Cc2cccc(OC)c2)CCCN(C(=O)CCc2cccnc2)C1 (stereo not given),6,18,-19,-11,22,/
Cc1ccc(CSc2ncnc3c2cnn3-c2ccccc2)cc1,24,-27,-6,-24,-8,/
O=C(Cc1cccc2ccccc12)NCC(=O)N1CCN(Cc2cccc(C(F)(F)F)c2)CC1,/,8,15,15,30,/
Cc1ccc(S(=O)(=O)NCCN2CCOCC2)s1,3,14,-4,2,-14,/
COc1ccc(C(=S)N2CCCCCC2)cc1,11,5,40*,-4,4,11
O=S(=O)(N/N=C1/CC(c2ccccc2)Oc2ccccc21)c1ccc(Br)cc1 (stereo not given),4,-13,41*,29,29,29*
C/C(=N\Nc1nc(N2CCCCCC2)nc(N2CCCCCC2)n1)c1ccccc1,5,19,40*,40,36,28
COc1ccc(CC(=O)Nc2nn(C)c3nc4c(C)cccc4cc23)cc1,/,2,4,11,4,/
COc1ccc(-c2noc(CCC(=O)N3CCN(c4ccccc4)CC3)n2)cc1,/,/,17,-6,32,/
Cc1ccc(-c2cc(-c3ccc(F)cc3)nc(N)c2C#N)o1,3,-2,12,6,15,/
CCOc1ccc2oc(C(=O)NCc3ccccc3CN3CCCC3)c(C)c2c1,/,28,26,13,29,/
Cc1cc(C)cc(-n2ncc3c2CCCC3NC(=O)c2csnn2)c1 (stereo not given),2,32,41*,17,42,27
c1ccc(Cn2ncc3c(Nc4ccccc4)ncnc32)cc1,/,18,16,24,29,/
CC(C)(C)NS(=O)(=O)c1ccc(Oc2ncc(C(F)(F)F)cc2Cl)cc1,29,-10,41*,30,34,38*
O=C(O)c1ccccc1C(=O)N1N=C2/C(=C/c3cccc([N+](=O)[O-])c3)CCCC2C1c1cccc([N+](=O)[O-])c1 (stereo not given),-7,-7,44*,21,20,31
CCN(CC)S(=O)(=O)c1ccc(OC)c(NC(=O)OCc2ccccc2)c1,16,23,20,4,32,/
Brc1c(-c2ccccc2)nc2n1Cc1ccccc1-2,13,27,5,-27,32,/
Cn1nc(C(=O)NNC(=O)C(CCC(N)=O)NS(=O)(=O)c2ccc(Cl)cc2)c2ccccc2c1=O (stereo not given),/,12,6,4,8,/
O=C(NC1CCCN(c2ccc(C(F)(F)F)cn2)C1)c1ccncc1 (stereo not given),2,2,33,-38,-125,/
O=C(CCN1C(=O)[C@@H]2Cc3ccccc3CN2C1=O)NCc1ccccc1Cl,11,11,5,-2,-1,/
Nc1nc(-c2cccnc2)nc2sc3c(c12)CCCC3,-5,7,52*,31,39,33*
Cc1ccc(/C=N/Nc2ncc(Cl)cc2Cl)s1,4,42,42*,19,30,17
COc1cccc(-c2csc(N3CCN(C(=S)Nc4ccccc4Cl)CC3)n2)c1,-8,23,44*,29,25,34*
COc1cccc(NC(=O)CN(C)C(=O)c2cc3c(s2)CCC3)c1,/,10,-19,1,-5,/
